# Screening data deposited in PubChem BioAssay by National Center for Advancing Translational Sciences (NCATS).
# Compounds with a hit are over-represented: about 6.6% of the library has one in this group of screens.
# MCF10A rereplic – A quantitative high throughput screen for small molecules that induce DNA re-replication in MCF 10a normal breast cells. MCF 10A DNA re-replication, Hoechst nuclear intensity, 48 h. Potency, µM (doses to about 46.1 µM), usual class: activators. 350,000 tested, 2.9% active. AID 624296, 2012; further: nearly all actives have a fitted effect of over 50% in size
# SW480 rerep – A quantitative high throughput screen for small molecules that induce DNA re-replication in SW480 colon adenocarcinoma cells | Potency, µM (top dose mostly 46.1 µM), hits mostly activators | AID 624297, 2012 | 340,000 tested, 1.8% active | SW480 DNA re-replication, Hoechst DNA content imaging, 48 h; further: nearly all actives have a fitted effect of over 55% in size
#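 Hoechst fluorescence of nuclei (405 nm excitation, 500-530 nm emission) measured by plate-scanning imager after 48 hr compound exposure at 37 C; re-replication scored as increased number of nuclei with elevated intensity.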
# KB-3-1 tox – qHTS assay for MDR1-selective chemotherapeutics: Primary screen using the parental adenocarcinoma cell KB-3-1. 400,000 tested, 1.4% active. AID 1347075, 2019. KB-3-1 viability, CellTiter-Glo ATP luminescence, 72 h. Potency, µM (series often up to 46.1 µM), actives largely listed as cytotoxic; further: nearly all actives have a fitted effect of over 60% in size
#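 Screening of KB-3-1 cells (DMEM, 10% FBS, phenol-red free) ran from lowest to highest compound concentration; after 72 h at 37 °C viability was read luminescently and curves fitted.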
# PTAP TSG101 blk – qHTS Assay for Iinhibitors of HIV-1 Budding by Blocking the Interaction of PTAP/TSG101. Tumor susceptibility gene 101 protein (Homo sapiens), Q99816. Fluorescence polarization, FITC-PTAP peptide / Tsg101 binding. Potency, µM (doses to about 115 µM), hits mostly inhibitors. 340,000 tested, under 10 active; active means well fitted inhibition curve with a large enough effect in the main read-out, with a control signal flat, not every such curve was filed as active; inconclusive means small, poorly fitted or top-dose-only effect, or effect the other way, or a change in a side signal; inactive means no such curve, though single readings can be large or run the other way
# Target sequence (Q99816 whole entry, looked up): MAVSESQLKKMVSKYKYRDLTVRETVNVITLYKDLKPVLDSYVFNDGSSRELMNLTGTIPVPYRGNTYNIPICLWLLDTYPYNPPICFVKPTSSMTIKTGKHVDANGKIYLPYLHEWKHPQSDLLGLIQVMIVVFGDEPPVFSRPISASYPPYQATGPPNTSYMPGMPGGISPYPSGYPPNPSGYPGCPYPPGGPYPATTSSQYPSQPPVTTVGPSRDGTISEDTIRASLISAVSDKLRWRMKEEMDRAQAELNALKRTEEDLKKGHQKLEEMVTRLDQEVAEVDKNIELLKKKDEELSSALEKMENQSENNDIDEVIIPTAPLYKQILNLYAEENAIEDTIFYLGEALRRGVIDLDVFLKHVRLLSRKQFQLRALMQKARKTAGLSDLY
#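 Steps: Tsg101 binding domain dispensed (10 uM final), compounds pinned in DMSO, FITC-labeled PTAP-motif peptide added (50 nM final); after 20 min binding at room temperature, polarization measured.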
# RGS4 inh – Inhibitors of Regulator of G Protein Signaling (RGS) 4: qHTS; Transcreener GDP fluorescence polarization, RGS4-accelerated GTP hydrolysis; Potency, µM (top dose mostly 114 µM), most hits filed as inhibitors; 390,000 tested, 0.039% active; AID 504845, 2011; further: nearly all actives have a fitted effect of over 75% in size
#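 MLSMR compounds (23 nl, pin-transferred) preincubated 10 min at room temperature with a 500nM (2x) first reagent, then RGS4 at 900nM (2x) plus Transcreener GDP mix added; fluorescence polarization (620/688 nm) read before and after 90 min at 30 °C.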
# KB-V1 MDR tox – qHTS assay for MDR1-selective chemotherapeutics: Primary screen using the drug-selected MDR subline cells KB-V1. KB-V1 MDR cells viability, CellTiter-Glo, 72 h. Potency, µM (titrated, usually from 46.1 µM), hits mostly cytotoxic. 400,000 tested, 3.4% active; further: nearly all actives have a fitted effect of over 60% in size
#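 qHTS viability screen in drug-selected KB-V1 MDR cells: 72 h compound treatment at 37 degrees C, ATP luminescence end point.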
# Numbers stand for hits; - = inactive; ? = inconclusive; . = no result given; [ ] = remark or other dose. Unless noted, the call rests on the fitted dose curve; in most records, active means well fitted curve in the direction sought with a large enough effect; inconclusive means small, poorly fitted or top-dose-only effect, or another doubt; inactive means no such curve, though single readings can be large; an effect the other way counts as inactive or inconclusive.
SMILES,MCF10A rereplic,SW480 rerep,KB-3-1 tox,PTAP TSG101 blk,RGS4 inh,KB-V1 MDR tox
COc1ccc(-c2nc3ccccc3o2)cc1NC(=O)C(C)(C)Oc1ccc(Br)cc1,.,.,-,.,-,?
O=C(NCC(c1cccs1)N1CCOCC1)C1CCN(S(=O)(=O)c2cc(Cl)ccc2Cl)CC1 (configuration not stated),-,-,-,-,-,9.2µM
CSc1ccc(CCNC(=O)c2c(C)nn(-c3ccc(F)cc3)c2-n2cccc2)cc1,.,.,3.26µM,.,-,5.8µM
CCCNC(=S)Nc1ccc(Oc2ccccc2)cc1,-,?,?,-,-,18µM
O=C(c1ccc(C(F)(F)F)cc1)N1CCC(c2noc(-c3ccc(S(=O)(=O)N4CCCC4)cc3)n2)CC1,.,.,.,.,-,.
S=C(NCc1ccccc1)NCc1ccccc1,?,21µM,-,-,-,-
COc1cc(Cl)c(C)cc1NC(=O)c1cnc2c(-c3cccc(C)c3)c(C)nn2c1C,.,.,-,.,-,-
FC(F)(F)c1cc(-c2ccccc2)nc(N2CCCCC2)n1,?,-,-,-,-,-
Cc1c(Cl)cccc1NS(=O)(=O)c1cc2c(cc1F)NC(=O)CC2,.,.,-,.,.,-
COc1ccccc1Cn1cnc2cccnc21,-,-,-,-,-[11.4 µM],-
CC1=Nc2cc(C(=O)NCC3CCCO3)ccc2Sc2ccc(Br)cc21 (configuration not stated),18µM,?,12µM,-,-,6.5µM
CC(NC(=O)c1ccc2ccccc2n1)c1ccc(Br)cc1 (configuration not stated),23.1µM,?,?,-,-,-
Cc1ccc(NC(=S)NNC(=S)Nc2ccc(C)cc2)cc1,-,-,3.66µM,-,?,?
Cc1ccc(Nc2nc(N)c([N+](=O)[O-])c(NCc3ccco3)n2)cc1C,?,-,23µM,-,-,12µM
CCOc1cccc(C2c3c(oc4ccc(F)cc4c3=O)C(=O)N2c2cc(C)ccn2)c1 (configuration not stated),.,.,-,.,-,-
Cc1c(CNC(=O)c2nn3c(c2Cl)NC(c2ccccc2)CC3C(F)(F)F)cnn1C (configuration not stated),-,-,-,-,-,21µM
CC(=O)Cc1nsc(NC(=O)c2ccc(-c3cccc(C(F)(F)F)c3)o2)n1,13µM,?,?,-,-,5.8µM
COc1cc(CNc2ccc(O)cc2)cc(Br)c1OCc1ccccc1F,?,?,-,-,?,-
CCN(Cc1ccccc1)C(=O)c1cnn(-c2ccc(F)cc2)c1-n1cccc1,.,.,-,.,-,?
Cc1cc(NC(=O)c2ccc(Cl)cc2)no1,-,-,-,-,-,-
Fc1ccc(C(c2ccc(F)cc2)N2CCN(C/C=C/c3ccccc3)CC2)cc1,23µM,?,?,-,-,?
CSc1nc(Oc2ccc3ccccc3c2)c2sccc2n1,?,21µM,5.2µM,-,-,?
Cc1nn(-c2ccccc2)cc1/C=N/O,-,-,-,-,-,-
COc1ccc(O)c(/C=N/NC(=O)c2cccc(N3CCCC3=O)c2)c1,-,?,?,-,-,-
CSCC[C@H](NC(=O)OC(C)(C)C)c1nnc(SCc2ccc(F)cc2)o1,?,-,-,-,-,21µM
COc1cccc(-c2csc(N3CCN(CC(=O)NNC(=O)c4ccc(Br)cc4)CC3)n2)c1,-,15µM,?,-,-,?
CCOc1ccc2nc(C)cc(Nc3cccc([N+](=O)[O-])c3)c2c1,18µM,?,-,-,-,15µM
O=C(Nc1ccccc1)c1ccc2nc(-c3ccco3)c(-c3ccco3)nc2c1,12µM,18µM,-,-,?,?
